# Sampled rows, rich in hits. Any-hit rate of the full collection: about 9.4%.
# IMPase cell inh: IMPase inhibition in cells; P97697; CHO-M1 cells, IP1 accumulation, HTRF TR-FRET ratio; inhibition (IP1 accumulation), % at 46.1 µM; 120,000 tested, under 10 active; AID 901; active = well fitted curve in the direction sought with a large enough effect in the signal ratio, not every such curve was filed as active; inconclusive = small, poorly fitted or top-dose-only effect, or a change in a side signal; inactive = no such curve, though single readings can be large or run the other way; the % refers to the signal ratio;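 also: cells stimulated with carbachol in lithium chloride buffer; plate controls were DMSO basal wells for no effect and reference inhibitor wells for full effect; higher means more IMPase inhibition seen as more IP1 and lower FRET ratio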
#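 CHO-M1 cells (CHO stably expressing M1 receptor), compound up to 46 uM final, stimulated with carbachol (50 uM as added) in buffer with 50mM LiCl, pH 7.4, 30 min at 37C. Cytosolic IP1 read by TR-FRET; AC50 from Hill fits.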
# HPGD inh: inhibitors of human 15-hydroxyprostaglandin dehydrogenase (HPGD); P15428; purified HPGD, NADH fluorescence kinetic, PGE2 substrate; Potency, µM, without a hit: top-dose activity change, negative = inhibition, hits mostly inhibitors; hit rate 4.3% among 150,000; AID 894; active = well fitted inhibition curve with a large enough effect, not every such curve was filed as active; inconclusive = small, poorly fitted or top-dose-only effect, or another doubt; inactive = no such curve, though single readings can be large or run the other way; also: potency is read from the fitted curve at half-maximal effect; % is scaled to controls: 0 for no effect and ±100 for the full control effect
# Target sequence (P15428 whole entry, looked up): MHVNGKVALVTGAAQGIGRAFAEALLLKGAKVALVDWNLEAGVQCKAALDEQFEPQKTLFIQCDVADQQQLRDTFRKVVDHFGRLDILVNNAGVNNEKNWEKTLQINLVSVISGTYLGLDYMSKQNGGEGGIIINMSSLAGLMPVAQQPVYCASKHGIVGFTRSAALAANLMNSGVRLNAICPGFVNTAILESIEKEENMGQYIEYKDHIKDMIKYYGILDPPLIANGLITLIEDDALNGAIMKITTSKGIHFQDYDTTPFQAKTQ
#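 NADH formation kinetics: reaction with 30 uM PGE2 and 1 mM NAD+ (final), 20 nM enzyme, Tris-HCl pH 8 with Tween 20, after 15 min compound preincubation at room temperature. Fluorescence change, last versus first of five reads.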
# ALDH1A1 inh: blocks purified human ALDH1A1 activity; P00352; Purified ALDH1A1, NADH fluorescence, propionaldehyde substrate; Potency, µM (titrated, usually from 75.3 µM), for the others: at the highest dose activity, negative = inhibition, hits mostly inhibitors; hit rate 7.3% among 220,000; AID 1030; active = well fitted inhibition curve with a large enough effect, not every such curve was filed as active; inconclusive = small, poorly fitted or top-dose-only effect, or another doubt; inactive = no such curve, though single readings can be large or run the other way;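 also: potency is read from the fitted curve at half-maximal effect; plate controls were no enzyme wells and a reference inhibitor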
# Target sequence (P00352 whole entry, looked up): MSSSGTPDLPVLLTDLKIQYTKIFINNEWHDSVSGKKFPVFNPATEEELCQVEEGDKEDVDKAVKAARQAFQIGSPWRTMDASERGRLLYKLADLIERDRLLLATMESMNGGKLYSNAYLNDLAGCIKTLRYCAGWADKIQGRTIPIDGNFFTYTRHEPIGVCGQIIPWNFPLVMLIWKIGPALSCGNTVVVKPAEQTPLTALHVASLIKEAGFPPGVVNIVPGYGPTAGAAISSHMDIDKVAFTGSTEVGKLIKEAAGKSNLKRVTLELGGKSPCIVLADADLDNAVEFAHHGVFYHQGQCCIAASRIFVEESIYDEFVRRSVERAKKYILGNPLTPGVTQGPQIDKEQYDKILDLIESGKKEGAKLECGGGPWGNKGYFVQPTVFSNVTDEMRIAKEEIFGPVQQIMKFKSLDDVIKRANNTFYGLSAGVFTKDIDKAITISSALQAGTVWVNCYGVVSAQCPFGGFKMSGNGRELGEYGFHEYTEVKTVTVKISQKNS
# HttQ103 aggreg: mutant huntingtin aggregation inhibition | hit rate 1.1% among 220,000 | Potency, µM (series often up to 46.1 µM), inactives show at the top dose activity change, negative = inhibition, actives largely listed as inhibitors | AID 1688 | PC12 HttQ103-GFP aggregates, Acumen cytometry, 40 h; also: potency is read from the fitted curve at half-maximal effect; % is scaled to controls: 0 for no effect and ±100 for the full control effect; nearly all actives have a fitted effect of over 60% in size
#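 PC12 cells with ecdysone-inducible HTT exon1 Q103-GFP, induced by 100 nM tebufenozide, given compounds in a concentration series. GFP aggregates (1–25 um, 6 SD above background) counted in lysates by laser-scanning cytometry, 488 nm excitation.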
# HTT cytoprotect: Huntington cell model cytoprotection by ATP luminescence; PC12 HTT-Q103 induced, cytoprotection, ATP luminescence, 40 h; Potency, µM (series often up to 56.4 µM), inactives show cytoprotection (ATP increase), actives largely listed as activators; hit rate 0.14% among 230,000; also: potency is read from the fitted curve at half-maximal effect; % of control where 0% means no effect; nearly all actives have a fitted effect of over 45% in size
#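 Stable PC12 Q103-GFP cells in serum-supplemented, phenol red-free DMEM; induction by tebufenozide at 100 nM final; compound dose series; cell viability quantified luminescently from ATP.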
# IMPase Li inh: IMPase inhibition in cells with lithium potentiation | CHO-M1 cells, IP1 TR-FRET (IP-One), carbachol + lithium | Potency, µM (titrated, usually from 59.4 µM), for the others: at the top dose activity, negative = IMPase inhibition, most hits filed as inhibitors | hit rate 0.35% among 210,000 | AID 1457;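 also: IP1 builds up when IMPase is blocked and the TR-FRET signal falls; potency is read from the fitted curve at half-maximal effect; plate controls were basal vehicle for no effect and high inhibitor control for full effect; nearly all actives have a fitted effect of over 50% in size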
#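 CHO-M1, 2000 cells/well, 16–30 h culture; cpd + low Li+, 30 min 37C; lysis with d2-IP1/Eu-anti-IP1 Ab, 10 min RT; TR-FRET 665/620 ratio and 620 channel; AC50 via Hill.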
# The depositor's hits bear a star; ? = inconclusive; / = not tested or not shown; ! = a repeat was not active; [ ] = dose if it differs, or a comment. Unless noted, calls follow the shape of the dose curve; as a rule, active = well fitted curve in the direction sought with a large enough effect; inconclusive = small, poorly fitted or top-dose-only effect, or another doubt; inactive = no such curve, though single readings can be large; an effect the other way counts as inactive or inconclusive.
SMILES,IMPase cell inh,HPGD inh,ALDH1A1 inh,HttQ103 aggreg,HTT cytoprotect,IMPase Li inh
C=CCn1c(SCC(=O)Nc2sc(C)c(C)c2C(=O)OCC)nnc1-c1sc(N)nc1C,11,-7%,14µM*,-5%,-1%,44%[38.3 µM]
CCOC(=O)C1CCN(c2c(NCc3ccc(C(=O)NC(C)CC)cc3)c(=O)c2=O)CC1 (stereo not drawn),-7,5µM*,?,-17%,-11%,-3%[38.3 µM]
COc1ccc(NC(=O)N2CCCC3(CCN(C(=O)c4ccc(OC)cc4)CC3)C2)cc1,/,-3%,?,/,-16%,6%
CCOC(=O)C1=C(C)N[C@@]2(O)c3ccccc3C(=O)[C@@]12O,6,-7%,32µM*,-23%,-1%[10 µM],-2%
CCCCC[C@H](O)/C=C/C=C\C=C\C=C\[C@@H](O)[C@@H](O)CCCC(=O)O,/,1%,10%,/,-10%,-5%
C/C(CCN1CCCc2nc(C)c(C)cc21)=N\OC[C@@H](C)[C@H](OCc1ccccc1)C(C)C,/,/,-10%[13.5 µM],/,-10%[10 µM],/
COc1ccc(S(=O)(=O)NC(CC(=O)NCc2ccco2)C(C)C)cc1 (stereo not drawn),-5,1%,5%,-1%,13%[10 µM],1%
CC1(C)CC(=O)C(C(C2=C(O)CC(C)(C)CC2=O)c2cccc(O)c2)C(=O)C1 (stereo not drawn),1,-9%,14µM*,26%,-9%,-1%[38.3 µM]
CC(=O)c1cccc(NC(=O)Nc2cccnc2)c1,0,-5%,?,7.9µM*,10%[0.074 µM],3%
O=C(CSc1nc2[nH]ncc2c(=O)[nH]1)N1CCCCC1,?,-9%,20µM*,-11%,0%[10 µM],-1%
Cc1nn(C(C)C(=O)NC2C(=O)N3C(C(=O)O)=C(CSc4nnnn4C)CSC23)cc1Cl (stereo not drawn),/,/,?,?,5%,-6%
COc1ccc(COC(=O)N/N=C2/C[C@@H](O)[C@@H](O)[C@@H]3[C@@H]4C(=O)N(Cc5ccc6c(c5)OCO6)C(=O)[C@H]4CC[C@H]23)cc1,/,/,-8%[13.5 µM],/,-40%[10 µM],/
O=c1c(F)cn(C2CCCO2)c(=O)n1Cc1c(Cl)cccc1Cl (stereo not drawn),4,16µM*,-1%,-4%,-13%,47%[38.3 µM]
O=C(c1ccc(-n2c(=O)c(=O)[nH]c3ccccc32)cc1)N1CCCN(Cc2ccccc2)CC1,/,-7%,?,/,/,/
COc1ccc2c(c1)OC(=O)CC2c1ccc2c(c1)OCO2 (stereo not drawn),/,-6%,?,/,-3%,3%
O=C(C1CCN(C2CC(=O)N(c3cccc(Cl)c3)C2=O)CC1)N1CCCC1 (stereo not drawn),14,-20%,3.2µM*,1%,-8%,11%[38.3 µM]
COc1cc2c(cc1NC(=O)c1ccccc1C)n(C)c(=O)n2C,-9,/,/,/,/,/
O=C(/C=C/c1ccc[nH]1)c1ccc(F)cc1,/,/,-18%,0%[9.22 µM],-5%,6%
Nn1cc(-c2ccccc2)nc1SCC(=O)Nc1ccc2c(c1)OCO2,-7,-17%,1.4µM*,14%,-5%[10 µM],2%
CC(=O)N1[C@H](Cc2ccccc2)C=C[C@]1(C)C(=O)NCc1ccc(C)o1,/,22µM*!,8%,4%,-3%,2%
O=C1NC(=O)C(Nc2cccc3ccccc23)S1 (stereo not drawn),7,?,-6%,-2%,5%[10 µM],1%
C[C@@H](O)C#C[Si](C)(C)c1ccccc1,/,3%,-4%,/,?,5%
Cc1cccc2c(C(=O)N3CCN(C(=O)c4ccco4)CC3)cc(-c3cccc(Br)c3)nc12,/,/,?,8.9µM*,29%[10 µM],3%
CCOC(=O)C(Oc1ccc2c(-c3ccccc3)cc(=O)oc2c1)c1ccccc1 (stereo not drawn),/,-19%,?,?,-1%[10 µM],13%
Cc1cc(C(=O)CSC(=S)SC(C)(C)C)ccc1Cl,/,-11%,3%[13.5 µM],/,-3%[10 µM],-2%
SMILES,IMPase cell inh,HPGD inh,ALDH1A1 inh,HttQ103 aggreg,HTT cytoprotect,IMPase Li inh
CN(C)c1ccc(-c2nc(N3CCNCC3)c3ccccc3n2)cc1,/,-18%,-15%,/,-76%,11%
COc1cccc(/C=N/Nc2ncnc3scc(-c4ccccc4)c23)c1OC,1,18µM*,?,?,-44%,16%[38.3 µM]
Cn1cccc1C(=O)N1CCC[C@@]2(CCN(c3ncccn3)C2)C1,/,-11%,-13%,/,1%,15%
Nc1[nH]c(=S)[nH]c(=O)c1-c1ccccc1,-1,25µM*,?,18%,8%[10 µM],10%[38.3 µM]
CC1CCCC(C)N1C(=O)CSc1nc2ccccc2s1 (stereo not drawn),-6,2.2µM*,22µM*,1%,4%,42%[38.3 µM]
O=C(/C=C1\NC2(CCCC2)Cc2ccccc21)C(=O)N/N=C/c1ccccc1O,/,-21%,4.5µM*,9%,/,-7%
CC(C)C[C@H]1COC(c2ccc(Br)cc2)=N1,/,-14%,4%,/,14%,11%
CN[C@@H](CC(C)C)C(=O)N[C@@H]1C(=O)N[C@H](CC(N)=O)C(=O)N[C@H]2C(=O)N[C@H]3C(=O)N[C@H](C(=O)N[C@H](C(=O)O)c4cc(O)cc(O)c4-c4cc3ccc4O)[C@H](O)c3ccc(c(Cl)c3)Oc3cc2cc(c3O[C@@H]2O[C@@H](CO)[C@@H](O)[C@@H](O)[C@H]2O[C@H]2C[C@](C)(N)[C@H](O)[C@H](C)O2)Oc2ccc(cc2Cl)[C@@H]1O,1,/,/,/,-12%[1.9 µM],/
CCOC(=O)/C(C#N)=C\c1cccnc1,/,/,6%,17%,26%,-4%
COC(=O)c1c(OC)cc2c(c1C)Oc1c(Cl)c(O)c(Cl)c(C)c1C(=O)O2,/,?,?,/,?,22%
C=CCSc1nnc(-c2sc(-c3ccccc3)nc2C)n1C,-3,?,?,1%,43%[10 µM],-12%
O=C(CCN1CCC(c2ccc(Cl)s2)=N1)c1ccc(Cl)s1,/,/,3.2µM*,6%[9.22 µM],9%[10 µM],/
Brc1ccc(-c2nc(N/N=C/c3cccnc3)c3ccccc3n2)cc1,7,?,?,10µM*,-91%,42%[38.3 µM]
Cc1c(C(=O)OCC2CCCCC2)[nH]c2c1C(=O)CC(c1ccccc1Cl)C2 (stereo not drawn),5,/,/,/,/,/
C[C@H](CCC(=O)O)[C@H]1CC[C@@H]2[C@@H]3CC[C@H]4C[C@@H](O)CC[C@@]4(C)[C@@H]3C[C@H](O)[C@@]21C,/,-8%,0%[13.5 µM],/,7%[10 µM],35%
COc1ccccc1N1CCN(CCCCNS(=O)(=O)c2cccc3c(N(C)C)cccc23)CC1,-7,-15%,?,/,-26%[1.9 µM],-4%
Cc1cccc(NC(=S)NCCc2c[nH]c3ccccc23)c1,/,-16%,2%,11µM*,9%[10 µM],-1%
O=C(O)c1cc(S(=O)(=O)Nc2cccc(F)c2)ccc1Cl,/,-10%,7%,/,/,/
O=C(CCc1ccc(S(=O)(=O)N2CCOCC2)cc1)N/N=C/c1ccc(O)c(O)c1O,/,?,13µM*,11%,/,1%
O=[N+]([O-])c1ccc(Cl)cc1N1CCCCC1,/,/,18µM*,3%[9.22 µM],10%[10 µM],5%
COc1ccc(OC)c(NC(=O)C(=S)NC2CCCCC2)c1,/,/,8.9µM*,0%[9.22 µM],-85%,22%
CC(=O)c1sc(N/N=C\c2ccc(Br)cc2)nc1C,/,-5%,?,-11%,-3%[10 µM],4%
O=C(COC(=O)CNC(=O)c1ccc(Br)cc1)NCCC1=CCCCC1,/,/,?,11%,6%[10 µM],-7%
COc1ccc(/C=N/NC(=S)SC)cc1OC,/,/,10µM*,0%,-2%[10 µM],14%
COc1ccc(NC(=O)N2CC[C@@]3(CCCN(S(C)(=O)=O)C3)C2)cc1,/,-5%,-6%,/,?,-5%
CN(C)S(=O)(=O)Oc1cccc(C(=O)Nc2ccc(Cl)c(Cl)c2)c1,-2,-14%,13µM*,13µM*,-46%,19%[38.3 µM]
